For some of these results: Potency and affinity values are given separately.
Experiments:
Set-up in all cases: scale not given: direction of the effect not stated beside the values
[1] = biological target: Protein translocase subunit SecA (Escherichia coli (strain K12)) (UniProt P10408); assay: Assay to Identify E. coli SecA ATPase Inhibitors; type: functional; conditions: 30 µM
[2] = biological target: T1, Ubiquitin-activating enzyme e1, putative (Leishmania donovani (strain BPK282A1)) (UniProt E9BSI1); assay: Leishmania donovani Ubiquitin Activating Enzyme (LdE1); type: functional; conditions: 30 µM
T1 sequence (whole entry): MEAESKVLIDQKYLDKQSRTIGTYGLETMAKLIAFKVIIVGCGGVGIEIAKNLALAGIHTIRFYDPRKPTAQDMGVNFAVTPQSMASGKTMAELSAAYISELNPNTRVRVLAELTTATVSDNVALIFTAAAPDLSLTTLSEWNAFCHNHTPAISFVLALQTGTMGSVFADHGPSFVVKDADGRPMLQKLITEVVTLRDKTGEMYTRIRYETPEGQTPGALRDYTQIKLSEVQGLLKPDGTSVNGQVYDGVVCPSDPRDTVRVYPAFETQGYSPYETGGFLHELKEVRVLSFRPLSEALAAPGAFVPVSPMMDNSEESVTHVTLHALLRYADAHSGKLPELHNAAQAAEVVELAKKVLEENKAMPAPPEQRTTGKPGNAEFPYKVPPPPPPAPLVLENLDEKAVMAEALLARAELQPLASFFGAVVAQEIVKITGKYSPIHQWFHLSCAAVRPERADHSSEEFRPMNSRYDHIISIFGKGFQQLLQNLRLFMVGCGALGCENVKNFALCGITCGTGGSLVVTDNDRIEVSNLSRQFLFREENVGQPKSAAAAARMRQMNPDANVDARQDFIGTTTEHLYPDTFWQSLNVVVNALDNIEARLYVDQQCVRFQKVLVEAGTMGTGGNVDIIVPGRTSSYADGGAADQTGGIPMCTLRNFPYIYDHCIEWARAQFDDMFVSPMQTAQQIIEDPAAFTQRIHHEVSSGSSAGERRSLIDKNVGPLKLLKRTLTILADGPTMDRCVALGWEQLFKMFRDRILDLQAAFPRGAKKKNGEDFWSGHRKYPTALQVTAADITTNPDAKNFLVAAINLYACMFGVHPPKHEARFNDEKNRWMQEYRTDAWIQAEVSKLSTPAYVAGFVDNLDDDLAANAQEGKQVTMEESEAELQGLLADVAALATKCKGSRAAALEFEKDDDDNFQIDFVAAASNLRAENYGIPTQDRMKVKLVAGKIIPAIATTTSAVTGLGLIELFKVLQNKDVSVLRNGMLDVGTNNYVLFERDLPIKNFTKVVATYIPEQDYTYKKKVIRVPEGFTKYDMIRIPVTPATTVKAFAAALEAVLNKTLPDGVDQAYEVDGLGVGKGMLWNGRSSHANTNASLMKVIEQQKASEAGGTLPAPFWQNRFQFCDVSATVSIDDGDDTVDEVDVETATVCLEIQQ

[3] = biological target: AMP-activated protein kinase, AMPK (Homo sapiens) (UniProt P54646+O43741+P54619+Q9UGJ0+Q9Y478+Q13131+Q9UGI9); assay: AMP-dependent Kinase enzyme assay. An in vitro enzyme assay that detects ADP turnover that is directly proportional to AMPK activity. This uses naive AMPK that is activated during the assay with MK-8722; type: functional; conditions: 30 µM
[4] = biological target: Sialic acid-binding Ig-like lectin 9 (Homo sapiens) (UniProt Q9Y336); assay: Hs-Siglec9 ALPHAscreen SOP 20170721; conditions: 10 µM
Chain of Sialic acid-binding Ig-like lectin 9 (Homo sapiens) (Q9Y336 whole entry): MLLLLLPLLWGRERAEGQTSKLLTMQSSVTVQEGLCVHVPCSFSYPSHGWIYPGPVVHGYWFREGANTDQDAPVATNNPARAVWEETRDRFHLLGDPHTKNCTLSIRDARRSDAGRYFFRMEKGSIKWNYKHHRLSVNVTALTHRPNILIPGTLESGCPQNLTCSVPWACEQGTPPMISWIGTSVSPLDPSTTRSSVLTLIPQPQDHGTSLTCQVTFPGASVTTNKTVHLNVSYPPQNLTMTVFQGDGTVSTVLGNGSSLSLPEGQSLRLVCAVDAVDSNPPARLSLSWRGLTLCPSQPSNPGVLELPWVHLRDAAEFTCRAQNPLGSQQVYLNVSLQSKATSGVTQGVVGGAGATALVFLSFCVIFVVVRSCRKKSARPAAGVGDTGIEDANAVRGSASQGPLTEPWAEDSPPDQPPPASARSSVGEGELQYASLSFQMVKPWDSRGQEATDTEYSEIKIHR

Trypanosoma cruzi = assay: Trypanosoma cruzi phosphomannomutase and mannose-1-phosphate guanylyltransferase assay; type: functional; conditions: 10 µM
[5] = biological target: T2, Arginase-2, mitochondrial (Homo sapiens) (UniProt P78540); assay: in vitro enzyme assay to detect the production of urea directly proportional to the activity of Arginase II; type: functional; conditions: 33.3 µM; further: in the data most compounds retested in dose-response had high values
T2 sequence (whole entry): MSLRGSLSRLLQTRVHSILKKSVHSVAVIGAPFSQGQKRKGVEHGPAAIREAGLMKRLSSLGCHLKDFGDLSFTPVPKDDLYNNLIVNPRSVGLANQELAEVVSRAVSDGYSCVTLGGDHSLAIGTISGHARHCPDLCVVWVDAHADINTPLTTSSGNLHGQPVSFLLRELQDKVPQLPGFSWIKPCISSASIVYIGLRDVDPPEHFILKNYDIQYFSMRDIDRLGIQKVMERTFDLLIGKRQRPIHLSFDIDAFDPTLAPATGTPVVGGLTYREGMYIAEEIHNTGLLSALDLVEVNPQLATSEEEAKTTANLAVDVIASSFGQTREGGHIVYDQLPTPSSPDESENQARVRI

[6] = biological target: T3, Proteasome subunit beta (Trypanosoma cruzi) (UniProt O96673); assay: Trypanosoma cruzi proteasome chymotrypsin-like activity (TcProtChymo) assay.; further: in the data most compounds retested in dose-response had high values; type: functional; conditions: 9.37 µM
T3 sequence (whole entry): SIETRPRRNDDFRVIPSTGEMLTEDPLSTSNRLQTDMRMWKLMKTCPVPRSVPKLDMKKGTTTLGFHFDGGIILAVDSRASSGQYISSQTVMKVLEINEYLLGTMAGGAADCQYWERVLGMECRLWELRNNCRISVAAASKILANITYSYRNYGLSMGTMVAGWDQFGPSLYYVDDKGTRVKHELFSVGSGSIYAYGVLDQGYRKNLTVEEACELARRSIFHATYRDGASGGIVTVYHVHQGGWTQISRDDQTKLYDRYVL

Homo sapiens = organism: Homo sapiens; assay: To identify inhibition of the IFN signalling (Jak-Stat) pathway via expression of an eGFP reporter gene under the control of an IFN-stimulated response element (ISRE) containing MxA promoter.; type: functional; conditions: 30 µM
[7] = biological target: T4, Tyrosyl-tRNA synthetase, putative (Trypanosoma cruzi (strain CL Brener)) (UniProt Q4DSP6); assay: Trypanosoma cruzi tyrosyl tRNA synthetase (TcYRS) _High Tyrosine SOP; type: functional; conditions: 30 µM; further: in the data most compounds retested in dose-response had high values
T4 sequence (whole entry): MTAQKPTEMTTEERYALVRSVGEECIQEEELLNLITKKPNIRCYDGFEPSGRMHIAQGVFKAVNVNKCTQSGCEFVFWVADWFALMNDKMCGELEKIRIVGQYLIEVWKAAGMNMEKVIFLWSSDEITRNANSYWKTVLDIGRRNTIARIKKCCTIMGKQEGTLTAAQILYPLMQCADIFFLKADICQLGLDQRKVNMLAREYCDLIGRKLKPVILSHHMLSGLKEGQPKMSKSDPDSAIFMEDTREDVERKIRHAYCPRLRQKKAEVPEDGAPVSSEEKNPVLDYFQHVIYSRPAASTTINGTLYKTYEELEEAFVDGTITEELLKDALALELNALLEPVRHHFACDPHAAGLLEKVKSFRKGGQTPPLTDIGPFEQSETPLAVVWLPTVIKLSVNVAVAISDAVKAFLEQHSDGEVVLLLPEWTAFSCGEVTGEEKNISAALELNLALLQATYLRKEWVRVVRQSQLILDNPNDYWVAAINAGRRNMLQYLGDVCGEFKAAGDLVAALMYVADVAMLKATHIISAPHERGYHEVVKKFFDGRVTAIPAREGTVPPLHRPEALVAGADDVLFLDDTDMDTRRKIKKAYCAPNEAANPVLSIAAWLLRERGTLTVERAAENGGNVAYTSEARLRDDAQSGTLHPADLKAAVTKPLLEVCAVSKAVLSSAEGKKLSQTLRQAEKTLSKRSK

[8] = biological target: T4, Tyrosyl-tRNA synthetase, putative (Trypanosoma cruzi (strain CL Brener)); assay: Trypanosoma cruzi tyrosyl tRNA synthetase (TcYRS) SOP; type: functional; conditions: 30 µM
[9] = biological target: Chromo domain-containing protein 1 (Saccharomyces cerevisiae (strain ATCC 204508 / S288c) (Baker's yeast)) (UniProt P32657); assay: ScCHD-1 Enzyme Inhibition Assay; type: functional; conditions: 30 µM; further: in the data most compounds retested in dose-response had high values
Chain of Chromo domain-containing protein 1 (Saccharomyces cerevisiae (strain ATCC 204508 / S288c) (Baker's yeast)) (P32657 whole entry, the tested form may be a part): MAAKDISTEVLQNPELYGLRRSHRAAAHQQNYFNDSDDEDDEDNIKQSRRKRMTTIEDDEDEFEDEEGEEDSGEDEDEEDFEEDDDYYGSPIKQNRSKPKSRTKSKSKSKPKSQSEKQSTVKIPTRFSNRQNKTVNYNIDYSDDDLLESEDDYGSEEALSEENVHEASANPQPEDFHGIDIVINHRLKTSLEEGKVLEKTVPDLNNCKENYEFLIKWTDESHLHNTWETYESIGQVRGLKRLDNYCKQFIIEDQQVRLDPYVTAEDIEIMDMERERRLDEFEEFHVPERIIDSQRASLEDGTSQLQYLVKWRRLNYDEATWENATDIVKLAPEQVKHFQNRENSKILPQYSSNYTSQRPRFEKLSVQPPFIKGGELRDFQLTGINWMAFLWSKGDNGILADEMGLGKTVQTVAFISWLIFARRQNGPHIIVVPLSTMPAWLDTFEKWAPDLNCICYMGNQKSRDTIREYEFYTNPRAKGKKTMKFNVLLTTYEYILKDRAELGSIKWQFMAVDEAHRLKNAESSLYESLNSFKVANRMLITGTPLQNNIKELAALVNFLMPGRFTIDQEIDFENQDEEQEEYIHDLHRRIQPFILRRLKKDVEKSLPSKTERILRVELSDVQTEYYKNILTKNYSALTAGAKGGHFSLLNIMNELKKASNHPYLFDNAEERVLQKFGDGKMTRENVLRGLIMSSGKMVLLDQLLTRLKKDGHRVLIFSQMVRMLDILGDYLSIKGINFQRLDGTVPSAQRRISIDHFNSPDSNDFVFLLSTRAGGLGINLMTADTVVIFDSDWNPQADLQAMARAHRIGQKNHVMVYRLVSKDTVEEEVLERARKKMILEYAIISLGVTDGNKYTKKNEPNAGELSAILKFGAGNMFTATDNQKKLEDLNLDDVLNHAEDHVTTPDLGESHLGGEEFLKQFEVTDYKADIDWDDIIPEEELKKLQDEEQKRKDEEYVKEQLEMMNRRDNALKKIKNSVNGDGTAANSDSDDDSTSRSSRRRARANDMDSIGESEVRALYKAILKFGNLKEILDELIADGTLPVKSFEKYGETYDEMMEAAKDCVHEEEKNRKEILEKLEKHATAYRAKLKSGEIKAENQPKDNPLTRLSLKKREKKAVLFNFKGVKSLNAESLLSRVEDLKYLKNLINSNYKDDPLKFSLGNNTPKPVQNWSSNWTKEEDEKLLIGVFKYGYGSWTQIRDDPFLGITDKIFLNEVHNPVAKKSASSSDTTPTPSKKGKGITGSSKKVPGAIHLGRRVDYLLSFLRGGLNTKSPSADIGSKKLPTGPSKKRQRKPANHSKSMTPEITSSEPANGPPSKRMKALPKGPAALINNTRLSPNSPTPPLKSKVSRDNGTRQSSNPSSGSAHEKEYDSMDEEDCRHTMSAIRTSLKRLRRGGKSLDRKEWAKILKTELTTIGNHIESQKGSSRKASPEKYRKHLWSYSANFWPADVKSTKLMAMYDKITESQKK

Chain of Protein translocase subunit SecA (Escherichia coli (strain K12)) (P10408 whole entry): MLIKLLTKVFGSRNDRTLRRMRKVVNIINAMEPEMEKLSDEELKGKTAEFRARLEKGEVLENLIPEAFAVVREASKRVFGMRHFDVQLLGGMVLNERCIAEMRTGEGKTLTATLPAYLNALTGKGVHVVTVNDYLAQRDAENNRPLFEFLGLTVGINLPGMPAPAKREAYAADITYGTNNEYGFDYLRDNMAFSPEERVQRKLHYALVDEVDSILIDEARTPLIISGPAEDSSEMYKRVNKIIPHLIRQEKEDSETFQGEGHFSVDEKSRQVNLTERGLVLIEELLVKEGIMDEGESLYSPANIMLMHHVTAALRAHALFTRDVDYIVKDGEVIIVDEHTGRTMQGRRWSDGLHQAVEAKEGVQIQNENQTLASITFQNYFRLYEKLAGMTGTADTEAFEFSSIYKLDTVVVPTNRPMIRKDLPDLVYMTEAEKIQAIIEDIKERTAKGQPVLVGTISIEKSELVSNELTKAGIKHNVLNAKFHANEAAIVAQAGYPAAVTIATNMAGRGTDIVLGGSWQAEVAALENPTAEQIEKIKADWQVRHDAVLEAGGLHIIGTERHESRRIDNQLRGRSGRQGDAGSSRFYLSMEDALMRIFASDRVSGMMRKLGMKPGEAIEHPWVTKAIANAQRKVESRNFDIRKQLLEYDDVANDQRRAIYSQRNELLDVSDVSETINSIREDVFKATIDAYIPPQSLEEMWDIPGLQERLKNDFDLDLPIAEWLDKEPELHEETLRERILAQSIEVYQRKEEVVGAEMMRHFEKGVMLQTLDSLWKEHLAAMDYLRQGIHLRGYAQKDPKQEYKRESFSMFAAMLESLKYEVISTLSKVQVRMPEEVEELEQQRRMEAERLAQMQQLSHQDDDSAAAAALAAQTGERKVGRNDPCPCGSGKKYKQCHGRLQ

Row | SMILES | Percent Effect [1] [%] | Percent Effect [2] [%] | Percent Effect [3] [%] | Percent Effect [4] [%] | Percent Effect (Trypanosoma cruzi) [%] | Percent Effect [5] [%] | Percent Effect [6] [%] | Percent Effect (Homo sapiens) [%] | Percent Effect [7] [%] | Percent Effect [8] [%] | Percent Effect [9] [%]
1 | CCn1cc2c(n1)CN(CC1CC1)CC2COCC1CC1 (stereo not given) | -2.46 | 10.7 | 4.51 | -3.73 | -1.77 | -5.36 | 9.25 | -20.4 | 5.32 | 8.97 | -4.66
2 | Cn1cc(CCNC(=O)NC2CCS(=O)(=O)C2)cn1 (stereo not given) | -5.97 | -1.39 | -3.17 | -1.6 | -4.57 | -0.442 | 11.8 | -0.804 | 0 | 5.13 | -1.44
3 | CCOC(=O)c1sc2ccsc2c1CN | -2.04 | -5.41 | -6.96 | -0.173 | -5.29 | 3.88 | -7.36 | 20.9 | 0 | -1.22 | 5.83
4 | Cn1c2c(ccc1=O)CC(NS(C)(=O)=O)CC2 (stereo not given) | -7.68 | 5.33 | 5.05 | -7.17 | -1.97 | -0.233 | -1.15 | 20.7 | 2.13 | -3.85 | -1.57
5 | CCOc1ccc(NC(=O)CN2CCN(c3nccn3C)CC2)cc1 | 0.133 | 10.4 | 0.177 | -1.93 | 7.79 | -3.23 | 15.5 | -6.28 | 9.52 | 14.1 | -9
6 | CCOc1ccc(-n2nnc(C(=O)O)c2-c2ccncc2)cc1 | -0.35 | 13.2 | 1.31 | -8.67 | 0.292 | 1.18 | 9.11 | 23.3 | 2.13 | 18.2 | -5.18
7 | CC(c1nc(C2CC2)no1)N1CCN(c2ccc(C#N)cn2)CC1 (stereo not given) | 0.926 | 2.63 | 8.14 | 5.94 | -4.58 | -4.73 | 13.7 | 10.8 | 2.13 | 7.79 | -2.39
8 | COc1cccc2c1OCC(CNC(=O)CCCN1CCOCC1)C2 (stereo not given) | -1.74 | 5.41 | -7.92 | 19.8 | 2.05 | -0.248 | 13.1 | 11.9 | 8.6 | 18.5 | -5.59
9 | Cc1c(C2CCCN(C(=O)C3CC3)C2)n2c(nc1=O)CCC2 (stereo not given) | -7.83 | 23 | 2.41 | -4.63 | -0.593 | 0.232 | 15.4 | 3.94 | 4.3 | 11.7 | -11
10 | CSCc1cccc(S(=O)(=O)NCCCO)c1 | -4.83 | 5.2 | 5.07 | 1.97 | -0.0983 | -20.7 | 3.33 | -20.6 | 5.38 | 11.1 | -2.83
11 | Cc1noc(C2CCC3(CCN(C(=O)C4=CCCCC4)CC3)O2)n1 (stereo not given) | -7.11 | 10.8 | -5.86 | 30.2 | 3.42 | 3.23 | 8.67 | 3.52 | 8.6 | 16.1 | -7.09
12 | CN(C)Cc1ccnc(C2CCCN2Cc2cc[nH]n2)n1 (stereo not given) | -6.5 | -6.76 | 10.3 | -1.81 | -1.78 | -1.16 | 6.08 | -0.845 | 3.23 | 3.9 | 1.51
13 | CCOc1cccc(C(=O)N2CCN(c3nccc(OC)n3)CC2)c1 | -7.2 | 5.26 | 10.4 | -5.48 | -7 | 1.8 | 6.51 | 16.4 | -1.48 | 1.24 | -2.73
14 | CC(NC(=O)NCc1ccc(Cl)cc1)c1ccccn1 (stereo not given) | -1.55 | 1.27 | 3.12 | 3.62 | 5.23 | -6.24 | 12 | 12.2 | 2.08 | 0 | -24.6
15 | O=C(CO[C@@H]1CC[C@H]2[C@H]1OCCN2CC1CCOCC1)N1CCCC1 | -4.19 | 0 | 2.42 | -1.24 | -3.12 | 2.08 | 11.1 | 2.51 | 8.91 | 8.54 | 1.37
16 | COc1ncccc1C(=O)N1CCC(c2nnc(C3CC3)o2)CC1 | -1.83 | 10.4 | 11.3 | 3.07 | -5.82 | 16.1 | 9.75 | -6.69 | 4.23 | 11.5 | -9.2
17 | Cc1cc(C)c(CNC(=O)NCC2CCCO2)c(=O)[nH]1 (stereo not given) | -9.94 | 2.63 | 3.27 | 0.242 | -5.64 | -2.3 | -2.17 | 19.5 | -3.43 | -2.44 | 2.35
18 | Cc1ccc(C#N)c(N2CCC(c3nccn3CCN(C)C)CC2)n1 | -4.49 | 2.67 | 1.54 | 4.68 | -3.6 | -2.08 | 11.7 | 12.9 | 7.1 | 11.1 | -8.91
19 | CC(=O)N1CC(=O)N(c2ccccc2)CC12CCN(Cc1cccs1)C2 (stereo not given) | -0.462 | 16 | -5.96 | 8.98 | 2.51 | -36.4 | 7.69 | -11.1 | 5.21 | 27.5 | -7.74
20 | CCc1ccc(CN2CC[C@H]3C[C@H](c4nnc(C)[nH]4)O[C@@H]3C2)o1 | -2 | 0 | -2.87 | 34.9 | 9.52 | -6.79 | 17.2 | 9.84 | 0 | -1.24 | -3.68

— ChEMBL document CHEMBL3988442, “University of Dundee, Small-Polar-MMV Screening Library” (2021)
